Of roughly 8,800 targets only a part is listed; those with a hit were picked by preference. About 0.5% of all pairs of compound and target were hits. Values without a mark were called inactive.
Legend:
Experiment in all cases: log2 fold change, soluble protein after heating vs DMSO (PISA); higher = thermal stabilisation; K562 lysate, 10 uM; active = over 0.2 and 3.5 SD of the protein, either way, in both replicates (recomputed)
[1] = compound: C1=CC=C(C=C1)[C@H](COC2=CC3=C(C=C2)NC(=O)N3)NC(=O)C4=CC=CN(C4=O)CC5=CC(=C(C=C5)F)F
How it was run: (§1)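 Following dounce homogenisation of K562 pellets in PBS pH 7.4 with 1 mM MgCl2, crude extract at 1 mg/mL protein was incubated for 30 min with 10 μM compound. Aliquots were then heated for 3 min over 48°C-58°C and pooled, NP-40 was added to 0.5% at 4°C, and soluble protein was recovered as the supernatant at 21,000xg for 90 min. Channel-sum-equalised TMTpro 16plex LC-MS/MS quantified this protein. Each value, from duplicates, is a log-two fold change in thermal stability relative to solvent controls.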

[2] = compound: CC1=C(SC2=C1C(=N[C@H](C3=NN=C(N32)C)CC(=O)N)C4=CC=C(C=C4)Cl)C
How it was run: as §1

[3] = compound: CC1=C2C(=CC=C1)N=C(N(C2=O)C3=CC=CC=C3C)CN4C=NC5=C(N=CN=C54)N
How it was run: as §1

[4] = compound: Cc1sc2c(c1C)C(c1ccc(Cl)cc1)=N[C@@H](CC(=O)OC(C)(C)C)c1nnc(C)n1-2
How it was run: as §1

[5] = compound: c1ccc([C@@H]2C[C@H]2NC2CCNCC2)cc1
How it was run: as §1

Sequence of UniProt Q9NSE4 (Q9NSE4 whole entry, looked up): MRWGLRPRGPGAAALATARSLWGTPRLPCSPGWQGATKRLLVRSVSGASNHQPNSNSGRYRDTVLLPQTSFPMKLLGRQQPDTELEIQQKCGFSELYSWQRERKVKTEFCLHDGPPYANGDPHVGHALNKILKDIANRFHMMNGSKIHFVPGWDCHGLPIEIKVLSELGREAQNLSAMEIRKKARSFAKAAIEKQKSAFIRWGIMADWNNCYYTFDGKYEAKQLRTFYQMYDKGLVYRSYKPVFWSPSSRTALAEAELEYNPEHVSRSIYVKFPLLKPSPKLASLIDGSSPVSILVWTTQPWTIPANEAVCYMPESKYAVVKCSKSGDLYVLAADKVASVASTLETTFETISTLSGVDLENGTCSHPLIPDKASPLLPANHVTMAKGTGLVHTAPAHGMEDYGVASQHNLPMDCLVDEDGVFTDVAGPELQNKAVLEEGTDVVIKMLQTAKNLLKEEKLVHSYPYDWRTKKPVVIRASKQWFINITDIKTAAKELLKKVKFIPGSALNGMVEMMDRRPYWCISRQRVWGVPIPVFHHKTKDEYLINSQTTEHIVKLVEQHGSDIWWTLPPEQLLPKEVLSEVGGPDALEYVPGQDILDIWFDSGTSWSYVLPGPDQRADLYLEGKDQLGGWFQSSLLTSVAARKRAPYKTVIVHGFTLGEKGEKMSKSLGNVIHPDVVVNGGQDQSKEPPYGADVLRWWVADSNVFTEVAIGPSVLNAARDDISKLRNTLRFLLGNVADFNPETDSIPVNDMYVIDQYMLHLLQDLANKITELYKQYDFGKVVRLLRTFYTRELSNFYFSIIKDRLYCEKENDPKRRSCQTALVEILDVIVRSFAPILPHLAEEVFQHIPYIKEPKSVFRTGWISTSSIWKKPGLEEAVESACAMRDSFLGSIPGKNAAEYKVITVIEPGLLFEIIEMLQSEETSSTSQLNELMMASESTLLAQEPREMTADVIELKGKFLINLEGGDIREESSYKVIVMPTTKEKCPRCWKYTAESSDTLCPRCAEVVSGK
Sequence of UniProt Q27J81 (Q27J81 whole entry, looked up): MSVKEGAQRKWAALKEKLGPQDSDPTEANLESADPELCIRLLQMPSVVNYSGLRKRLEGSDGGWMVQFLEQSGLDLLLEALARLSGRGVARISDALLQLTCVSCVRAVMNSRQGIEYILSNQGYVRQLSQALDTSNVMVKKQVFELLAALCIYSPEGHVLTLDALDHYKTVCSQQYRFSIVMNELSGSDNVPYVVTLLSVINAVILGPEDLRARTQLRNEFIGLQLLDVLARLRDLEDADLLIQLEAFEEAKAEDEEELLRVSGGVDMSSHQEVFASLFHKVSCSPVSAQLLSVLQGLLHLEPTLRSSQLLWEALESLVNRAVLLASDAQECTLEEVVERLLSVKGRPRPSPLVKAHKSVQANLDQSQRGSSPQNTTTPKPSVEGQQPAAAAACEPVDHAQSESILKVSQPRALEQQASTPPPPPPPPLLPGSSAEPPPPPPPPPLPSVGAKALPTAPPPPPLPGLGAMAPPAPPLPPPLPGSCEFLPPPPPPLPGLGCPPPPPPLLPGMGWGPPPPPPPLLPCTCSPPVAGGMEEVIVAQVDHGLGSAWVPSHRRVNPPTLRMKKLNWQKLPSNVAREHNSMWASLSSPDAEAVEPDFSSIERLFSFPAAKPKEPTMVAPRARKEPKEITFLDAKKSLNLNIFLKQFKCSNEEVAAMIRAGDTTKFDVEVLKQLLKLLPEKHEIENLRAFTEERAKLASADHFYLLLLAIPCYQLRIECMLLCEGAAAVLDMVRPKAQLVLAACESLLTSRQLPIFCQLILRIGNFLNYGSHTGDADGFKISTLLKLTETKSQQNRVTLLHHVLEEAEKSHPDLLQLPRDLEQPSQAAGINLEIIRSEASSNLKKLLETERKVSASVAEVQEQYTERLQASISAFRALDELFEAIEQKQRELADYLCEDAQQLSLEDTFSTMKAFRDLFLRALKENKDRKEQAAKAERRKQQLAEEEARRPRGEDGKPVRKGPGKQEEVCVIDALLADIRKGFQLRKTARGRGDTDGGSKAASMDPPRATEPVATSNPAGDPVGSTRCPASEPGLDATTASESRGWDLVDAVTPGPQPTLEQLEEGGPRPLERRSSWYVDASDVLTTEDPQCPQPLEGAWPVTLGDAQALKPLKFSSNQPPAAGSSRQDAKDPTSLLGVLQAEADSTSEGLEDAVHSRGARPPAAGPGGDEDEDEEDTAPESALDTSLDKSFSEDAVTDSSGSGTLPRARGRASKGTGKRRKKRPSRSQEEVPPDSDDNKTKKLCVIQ
Sequence of UniProt Q8TDG4 (Q8TDG4 whole entry, looked up): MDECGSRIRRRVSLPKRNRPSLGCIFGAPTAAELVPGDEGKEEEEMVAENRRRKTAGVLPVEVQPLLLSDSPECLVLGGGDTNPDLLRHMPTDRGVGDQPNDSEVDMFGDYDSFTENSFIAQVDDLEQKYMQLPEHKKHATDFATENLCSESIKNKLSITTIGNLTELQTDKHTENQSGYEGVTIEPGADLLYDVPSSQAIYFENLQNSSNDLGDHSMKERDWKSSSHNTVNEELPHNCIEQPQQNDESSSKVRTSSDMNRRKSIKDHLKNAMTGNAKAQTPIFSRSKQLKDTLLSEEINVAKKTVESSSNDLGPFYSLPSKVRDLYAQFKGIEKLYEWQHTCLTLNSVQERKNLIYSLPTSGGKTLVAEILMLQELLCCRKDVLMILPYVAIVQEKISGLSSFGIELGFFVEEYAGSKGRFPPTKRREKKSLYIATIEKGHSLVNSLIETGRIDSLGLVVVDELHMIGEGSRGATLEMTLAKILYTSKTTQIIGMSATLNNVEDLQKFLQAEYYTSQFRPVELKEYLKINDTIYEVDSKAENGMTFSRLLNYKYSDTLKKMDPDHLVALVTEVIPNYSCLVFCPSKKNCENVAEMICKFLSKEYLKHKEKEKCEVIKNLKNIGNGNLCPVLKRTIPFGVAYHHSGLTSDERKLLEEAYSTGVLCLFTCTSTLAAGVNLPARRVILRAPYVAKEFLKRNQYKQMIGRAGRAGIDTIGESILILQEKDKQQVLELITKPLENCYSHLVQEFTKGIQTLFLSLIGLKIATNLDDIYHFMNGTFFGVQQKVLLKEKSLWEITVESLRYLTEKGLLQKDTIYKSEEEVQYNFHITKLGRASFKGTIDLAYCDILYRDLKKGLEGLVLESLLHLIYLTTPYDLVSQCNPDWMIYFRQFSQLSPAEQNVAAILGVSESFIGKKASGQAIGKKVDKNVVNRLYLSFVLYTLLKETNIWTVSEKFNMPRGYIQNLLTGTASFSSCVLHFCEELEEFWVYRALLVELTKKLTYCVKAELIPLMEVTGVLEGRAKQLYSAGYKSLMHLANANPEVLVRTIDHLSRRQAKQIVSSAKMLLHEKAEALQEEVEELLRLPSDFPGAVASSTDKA
Sequence of UniProt Q16891 (Q16891 whole entry, looked up): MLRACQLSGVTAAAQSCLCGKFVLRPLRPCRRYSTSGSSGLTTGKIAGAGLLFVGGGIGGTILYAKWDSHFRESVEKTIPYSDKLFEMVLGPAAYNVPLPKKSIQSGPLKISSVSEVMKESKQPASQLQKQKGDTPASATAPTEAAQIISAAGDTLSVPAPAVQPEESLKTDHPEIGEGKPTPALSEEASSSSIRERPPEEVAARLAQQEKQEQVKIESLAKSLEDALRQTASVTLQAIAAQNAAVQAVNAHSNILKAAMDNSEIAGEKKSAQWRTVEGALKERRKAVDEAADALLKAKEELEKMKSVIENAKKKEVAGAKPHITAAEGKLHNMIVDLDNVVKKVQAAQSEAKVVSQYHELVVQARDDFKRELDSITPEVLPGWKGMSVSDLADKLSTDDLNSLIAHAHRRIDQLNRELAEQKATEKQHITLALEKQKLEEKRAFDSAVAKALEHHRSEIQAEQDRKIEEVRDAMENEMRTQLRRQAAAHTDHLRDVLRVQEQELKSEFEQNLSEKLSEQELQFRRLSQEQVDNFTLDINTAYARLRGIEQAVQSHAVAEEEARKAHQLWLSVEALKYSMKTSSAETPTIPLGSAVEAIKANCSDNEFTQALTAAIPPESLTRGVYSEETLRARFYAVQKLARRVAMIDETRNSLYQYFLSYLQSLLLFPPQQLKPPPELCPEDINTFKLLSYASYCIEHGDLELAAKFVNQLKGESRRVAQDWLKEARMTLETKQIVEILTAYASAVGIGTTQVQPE
Sequence of UniProt P32780 (P32780 whole entry, looked up): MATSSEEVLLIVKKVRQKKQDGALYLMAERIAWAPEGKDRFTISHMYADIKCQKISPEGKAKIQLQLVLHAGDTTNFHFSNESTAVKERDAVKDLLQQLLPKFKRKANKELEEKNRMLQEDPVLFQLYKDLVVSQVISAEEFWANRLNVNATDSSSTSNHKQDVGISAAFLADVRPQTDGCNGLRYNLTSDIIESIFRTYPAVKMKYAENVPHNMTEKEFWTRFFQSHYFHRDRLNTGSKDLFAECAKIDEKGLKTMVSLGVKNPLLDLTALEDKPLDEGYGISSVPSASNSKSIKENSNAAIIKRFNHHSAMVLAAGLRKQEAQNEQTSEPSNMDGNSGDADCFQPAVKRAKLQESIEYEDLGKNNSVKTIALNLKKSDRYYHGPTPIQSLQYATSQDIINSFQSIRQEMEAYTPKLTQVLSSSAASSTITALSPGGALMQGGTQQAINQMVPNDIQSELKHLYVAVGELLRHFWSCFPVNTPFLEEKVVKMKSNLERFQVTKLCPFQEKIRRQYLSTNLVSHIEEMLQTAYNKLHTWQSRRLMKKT
Sequence of UniProt P04792 (P04792 whole entry, looked up): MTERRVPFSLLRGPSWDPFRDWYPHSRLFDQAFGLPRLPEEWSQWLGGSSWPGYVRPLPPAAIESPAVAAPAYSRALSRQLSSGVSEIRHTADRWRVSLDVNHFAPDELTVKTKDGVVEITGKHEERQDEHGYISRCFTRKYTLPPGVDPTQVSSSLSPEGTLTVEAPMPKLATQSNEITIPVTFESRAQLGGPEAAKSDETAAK

Target | log2 fold change [1] | log2 fold change [2] | log2 fold change [3] | log2 fold change [4] | log2 fold change [5]
KDM1A (UniProt O60341) | 0.007 | -0.004 | 0.018 | 0.009 | 0.817 (active)
HSPB1 (UniProt P04792) | -0.091 | 0.002 | 0.002 | -0.017 | 0.028
HSD17B12 (UniProt Q53GQ0) | -0.127 | -0.006 | 0.059 | 0.031 | -0.108
INTS7 (UniProt Q9NVH2) | -0.06 | 0.007 | 0.016 | 0.009 | -0.001
HDAC3 (UniProt O15379) | -0.035 | 0.009 | 0.006 | 0.044 | 0.014
GTF2H1 (UniProt P32780) | 0.006 | -0.035 | 0.089 | 0.025 | 0.006
INF2 (UniProt Q27J81) | 0.016 | 0.017 | 0.015 | -0.014 | -0.06
HACE1 (UniProt Q8IYU2) | -0.03 | 0.08 | 0.07 | -0.115 | -0.377
HELQ (UniProt Q8TDG4) | 0.033 | 0.028 | 0.005 | -0.004 | -0.074
IMMT (UniProt Q16891) | -0.089 | 0.016 | 0.017 | 0.022 | 0.038
IARS2 (UniProt Q9NSE4) | 0.004 | 0.013 | -0.006 | 0.028 | 0.119
KHDRBS1 (UniProt Q07666) | -0.04 | 0.027 | 0 | 0.058 | 0.045
HADHA (UniProt P40939) | 0.065 | -0.006 | 0.102 | 0.117 | -0.008
